Active and inactive are the calls of the source.

Our source for the composite z-score, z-score and composite Z-score values is PubChem BioAssay.

For test [1], the system named is Human papillomavirus type 1a protein E7 (residues 44-93). Briefly: HPV1a E7 fragment binders on microarrays, primary screen, biochemical, small-molecule microarray, residues 44-93, 635 nm fluorescence (AID 1108).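 Further: E7 fragment applied at 1 µg/mL in TBST for 1 h at 4 C; score combines spot fluorescence with its signal to noise ratio.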 Particulars: small-molecule microarray binding, fluorescence 635 nm; higher = more signal.
Test [2] can be described thus: modulators of HCV replicon luciferase signal, primary screen, HCV replication inhibitor project, Huh7 cells, luciferase reporter (AID 1109).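 Further: huh7 hepatoma cells harbouring a luciferase neomycin HCV replicon reporter; luciferase luminescence as measure of HCV replicon replication; test concentration not given here.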 Particulars: 48 h, higher = more signal.
In test [3] the target is Left-right determination factor 2 (Homo sapiens) (UniProt O00292). Briefly: LEFTY2 binders on small-molecule microarrays, primary screen, biochemical, small-molecule microarray, 635 nm fluorescence scan (AID 1110). Particulars: LEFTY2 binding, higher = more signal.
Sequence of Left-right determination factor 2 (Homo sapiens) (O00292 whole entry, looked up): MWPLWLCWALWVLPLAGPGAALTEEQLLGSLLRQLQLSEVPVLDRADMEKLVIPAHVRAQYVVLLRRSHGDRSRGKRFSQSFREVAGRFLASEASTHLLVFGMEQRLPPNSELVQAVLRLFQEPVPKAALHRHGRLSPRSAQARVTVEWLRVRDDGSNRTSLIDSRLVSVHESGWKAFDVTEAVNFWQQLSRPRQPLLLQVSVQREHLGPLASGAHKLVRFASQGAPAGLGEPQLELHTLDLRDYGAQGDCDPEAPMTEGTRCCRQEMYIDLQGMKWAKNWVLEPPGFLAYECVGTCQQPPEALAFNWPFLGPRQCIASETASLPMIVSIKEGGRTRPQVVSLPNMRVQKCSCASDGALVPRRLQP
The target of test [4] is Calmodulin-1 (Homo sapiens) (UniProt P0DP23). Briefly: CALM1 binders on microarrays, EGTA buffer, profiling panel, biochemical, small-molecule microarray, Cy5-labelled CALM1 (AID 1111).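 Further: labelled calmodulin applied in Tris saline Tween buffer holding calcium plus EGTA and DTT.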 The conditions noted are these: Cy5-CALM1 binding fluorescence, higher = more signal.
For test [5] the target is unchanged. Briefly: calcium-bound CALM1 binders on microarrays, profiling panel, artefact control for SMM control-protein annotation, biochemical, small-molecule microarray, Cy5-labelled CALM1, plus calcium (AID 1112).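 Further: score merges spot fluorescence with signal to noise from triplicate slides.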 The conditions noted are these: Cy5-CALM1 binding fluorescence, higher = more signal.
Test [6] is described as follows: small-molecule microarray binders of probe aWnt5a, primary screen, biochemical, biotinylated probe, 635/667 nm fluorescence (AID 1113).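 Further: score merges 667 nm fluorescence intensity with signal-to-noise per printed feature.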 The conditions noted are these: higher = more signal.
The nature of test [7]: small-molecule microarray binders of probe aShh, primary screen, biochemical, biotinylated probe, 635/667 nm fluorescence (AID 1114).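 Further: probe is biotin-labelled aShh protein from a stem cell growth factor screen; measures binding of labelled protein to compounds printed on the slide; score merges feature fluorescence at 667 nm with signal-to-noise.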 The conditions noted are these: higher = more signal.
Test [8] in a line: small-molecule microarray binders of probe aNog, primary screen, biochemical, biotinylated probe, 635/667 nm fluorescence (AID 1115).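 Further: probe is biotinylated aNog protein used at 0.15 µg/mL for 1 h at 4 C; z-score combines 667 nm fluorescence of each spot with its signal to noise.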 Particulars: higher = more signal.
Test [9] deals with Torsin-1A-interacting protein 1 (Homo sapiens) (UniProt Q5JTV8). Description: LAP1 binders from COS7 cell lysate, primary screen, small-molecule microarray, 635/667 nm fluorescence (AID 1116). The conditions noted are these: COS7-hLAP1 lysate binding, 635 nm fluorescence, higher = more signal.
Sequence of Torsin-1A-interacting protein 1 (Homo sapiens) (Q5JTV8 whole entry, looked up): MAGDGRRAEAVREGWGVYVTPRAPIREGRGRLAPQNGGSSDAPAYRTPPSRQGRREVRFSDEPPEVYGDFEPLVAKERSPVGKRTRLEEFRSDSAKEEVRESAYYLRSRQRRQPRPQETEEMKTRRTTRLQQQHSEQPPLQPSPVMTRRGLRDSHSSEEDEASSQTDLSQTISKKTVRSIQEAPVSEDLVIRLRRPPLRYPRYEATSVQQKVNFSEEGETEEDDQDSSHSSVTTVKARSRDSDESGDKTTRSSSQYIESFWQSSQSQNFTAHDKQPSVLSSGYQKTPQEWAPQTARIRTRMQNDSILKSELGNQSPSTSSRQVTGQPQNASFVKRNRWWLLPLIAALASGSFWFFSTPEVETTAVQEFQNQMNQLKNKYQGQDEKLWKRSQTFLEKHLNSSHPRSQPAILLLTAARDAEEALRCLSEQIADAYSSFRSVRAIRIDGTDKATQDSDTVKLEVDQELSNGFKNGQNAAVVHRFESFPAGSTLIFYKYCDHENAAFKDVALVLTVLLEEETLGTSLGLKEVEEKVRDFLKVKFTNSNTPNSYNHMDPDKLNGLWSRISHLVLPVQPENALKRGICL
Test [10] addresses Alpha-bungarotoxin (Bungarus multicinctus) (UniProt P60615). Description: alpha-bungarotoxin binders on microarray, profiling panel, artefact control for SMM control protein annotation, biochemical, small-molecule microarray, Alexa647 label, 635/667 nm fluorescence (AID 1117). Particulars: alpha-BTX-A647 binding fluorescence, higher = more signal.
In test [11] the target is Albumin (Bos taurus) (UniProt P02769). Description: bovine serum albumin binders on microarray, profiling panel, artefact control for SMM control protein annotation, biochemical, small-molecule microarray, Alexa647 label, 635/667 nm fluorescence (AID 1118).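 Further: score merges 667 nm emission intensity and signal-to-noise per printed compound spot.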 Particulars: BSA-A647 binding, fluorescence 635 nm, higher = more signal.
Sequence of Albumin (Bos taurus) (P02769 whole entry, looked up): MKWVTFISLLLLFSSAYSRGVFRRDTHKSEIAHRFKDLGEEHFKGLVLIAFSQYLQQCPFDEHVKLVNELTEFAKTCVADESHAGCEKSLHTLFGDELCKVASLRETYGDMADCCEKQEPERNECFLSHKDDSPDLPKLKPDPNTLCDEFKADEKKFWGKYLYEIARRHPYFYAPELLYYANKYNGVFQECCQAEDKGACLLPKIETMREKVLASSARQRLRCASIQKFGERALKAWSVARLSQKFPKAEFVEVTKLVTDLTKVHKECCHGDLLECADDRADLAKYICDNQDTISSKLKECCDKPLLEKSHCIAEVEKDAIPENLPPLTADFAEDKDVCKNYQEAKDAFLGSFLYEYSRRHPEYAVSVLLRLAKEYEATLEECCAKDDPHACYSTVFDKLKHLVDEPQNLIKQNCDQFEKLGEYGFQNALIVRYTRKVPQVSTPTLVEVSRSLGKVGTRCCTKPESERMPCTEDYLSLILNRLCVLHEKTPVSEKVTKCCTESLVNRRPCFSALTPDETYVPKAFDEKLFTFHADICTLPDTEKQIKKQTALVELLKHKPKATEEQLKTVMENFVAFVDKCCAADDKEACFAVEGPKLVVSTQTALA
Test [12] in a line: small-molecule microarray binders of probe aXIP, primary screen, biochemical, NeuroSMM set, 635/667 nm fluorescence (AID 1119).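 Further: probe is the protein aXip251-270 applied at 1 µg/mL to compound-printed slides; binding of probe to printed compounds measured as 667 nm fluorescence plus signal to noise.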 The conditions noted are these: higher = more signal, called active from +8 up or from −8 down.
Test [13] is described as follows: small-molecule binders of probe aNOTCH3, primary screen, biochemical, small-molecule microarray, 635/667 nm fluorescence (AID 1120).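 Further: probe is a biotin-tagged antibody raised against NOTCH3 rather than NOTCH3 protein; score merges spot fluorescence near 667 nm with spot signal to noise.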 The conditions noted are these: higher = more signal.
Test [14] can be described thus: small-molecule binders of probe aNOTCH2, primary screen, biochemical, small-molecule microarray, 635/667 nm fluorescence (AID 1121).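 Further: score merges feature fluorescence read at 667 nm with its signal to noise.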 The conditions noted are these: higher = more signal.
The target of test [15] is Carbonic anhydrase 2 (Homo sapiens) (UniProt P00918). Briefly: CAII small-molecule binders, profiling panel, biochemical, small-molecule microarray, Alexa647-labelled CAII (AID 1122). The conditions noted are these: CAII-A647 binding fluorescence, higher = more signal.
A short description of test [16]: COS7 lysate on small-molecule microarray, probe aHis, 635 nm (AID 1123).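 Further: z-score combines 667nm fluorescence intensity with signal-to-noise per printed compound spot.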 Particulars: COS7 cell lysate, fluorescence, higher = more signal.
Test [17] can be described thus: compound binding in COS7 lysate, probe aLAP1, primary screen, cell lysate, small-molecule microarray (AID 1124).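 Further: lysate comes from COS7 cells expressing LAP1 and is applied at 0.3 µg/mL; score merges spot fluorescence near 667 nm with signal-to-noise over triplicate slides.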 Particulars: probe aLAP1, fluorescence, higher = more signal.
Test [18] relates to Sam68 (KHDRBS1). Description: Sam68 small-molecule binders, primary screen, biochemical, small-molecule microarray, 635 nm fluorescence (AID 1125).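 Further: score merges 667 nm channel intensity with signal to noise over triplicate slides.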 Particulars: small-molecule microarray binding, higher = more signal.
In test [19] the test system is Chordin-like protein 2 (CHRDL2). Briefly: CHRDL2 small-molecule binders, primary screen, biochemical, small-molecule microarray, 635 nm fluorescence (AID 1126).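 Further: printed compound slides probed with Chrdl2 protein at 4 µg/mL for 1 h at 4 C; score merges 667 nm emission intensity with signal to noise over three replicate slides.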 Particulars: small-molecule microarray binding, fluorescence 635 nm; higher = more signal.
Test [20] concerns the target Concanavalin-A (Canavalia ensiformis) (UniProt P02866). Description: ConA small-molecule binders, primary screen, artefact control for SMM control protein annotation, biochemical, small-molecule microarray, Alexa647 label, 635 nm (AID 1127).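 Further: z combines 667 nm emission intensity with signal-to-noise across three replicate slides.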 Particulars: ConA-A647 binding fluorescence, higher = more signal.

Sequence of Concanavalin-A (Canavalia ensiformis) (P02866 whole entry, looked up): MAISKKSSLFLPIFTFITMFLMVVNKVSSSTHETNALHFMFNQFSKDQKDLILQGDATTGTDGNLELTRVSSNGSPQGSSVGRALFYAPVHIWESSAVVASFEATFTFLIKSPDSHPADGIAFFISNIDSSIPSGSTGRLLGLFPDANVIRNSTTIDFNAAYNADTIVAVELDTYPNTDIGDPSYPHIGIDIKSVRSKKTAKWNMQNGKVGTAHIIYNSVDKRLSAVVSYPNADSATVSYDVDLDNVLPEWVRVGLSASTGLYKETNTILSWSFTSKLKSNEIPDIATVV
Sequence of Alpha-bungarotoxin (Bungarus multicinctus) (P60615 whole entry, looked up): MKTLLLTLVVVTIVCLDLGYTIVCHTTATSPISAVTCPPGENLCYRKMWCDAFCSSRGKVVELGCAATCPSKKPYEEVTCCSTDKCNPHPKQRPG

Turning to `CCOC(=O)C1=C[C@@H](C(C)(C)C)N(S(=O)(=O)c2ccc(C)cc2)[C@H]1c1ccc(C)cc1`, the composite z-score in test [1] is 0.974; in test [3] it was 0.424; in test [4], 1.81; in test [5], -0.0354; in test [6], 0.0479; in [7], -0.0709. The composite z-score in [8] turned out to be 1.27; in test [9], 0.229; in test [10], 1.11; in [11], 0.804; in [13], 0.305; in [14] it was 0.0554. Also, the composite z-score in test [15] turned out to be 0.263; in test [16], 2.49; in test [17] it was 0.512; in test [18], 1.29; in test [19] it was 0.205; in test [20], 1.18. The same molecule returned a z-score in test [2] of -1.04. The composite Z-score in [12] is 0.403 (inactive).

With `C=CC[C@H](OC(=O)Nc1ccc(SC)cc1)c1ccc(OCCO)cc1`, the composite z-score is -0.833 in test [1]; -0.952 in test [3]; -0.316 in test [4]; 0.461 in test [5]; -0.0994 in [6]; 0.0188 in [7]. Besides, the composite z-score in [8] was 1.48; in test [9], -0.286; in test [10], 0.191; in [11], -0.0497; in test [13] it was -0.0321; in [14], -0.0996. Besides, the composite z-score in [15] is 0.655; in [16], -0.365; in test [17] it was 0.656; in test [18] it was -1.12; in [19] it was 0.0241; in test [20], -0.32. The z-score in test [2] was 1.34. Further, the composite Z-score in test [12] is 0.154 (inactive).

Take `C=CCN1C(=O)[C@]2(O[C@H](CCO)[C@@H]([Si](C)(C)c3ccc(OC)cc3)[C@@H]2C)c2cc(NC(=O)c3ccc(OC)cc3)ccc21`: the composite z-score in test [1] was 1.12; in test [3], 0.391; in test [4], 0.0503; in [5], 0.631; in test [6], -0.102; in [7], -0.0553. Further, the composite z-score in test [8] was -0.0184; in test [9], 0.336; in test [10], 0.732; in test [11], -0.296; in test [13], -0.0017; in [14], -0.108. Further, the composite z-score in [15] was found to be 0.216; in test [16], 0.13; in [17] it was 0.0305; in test [18] it was 1.04; in test [19] it was 0.878; in test [20], 0.689. The z-score in [2] was -5.1. In addition, the composite Z-score in [12] is 0.0866 (inactive).

`[N-]=[N+]=NCc1ccccc1[C@H]1OC(c2ccc(OCCCO)cc2)=N[C@@]1(CCS(=O)(=O)c1ccccc1)C(=O)NCc1ccccc1`: the composite z-score in [1] turned out to be 1.4; in test [3], 0.115; in [4] it was 1.65; in test [5], 0.84; in [6] it was 0.0253; in [7], 0.14. In addition, the composite z-score is 0.543 in [8]; 0.804 in test [9]; 2.15 in test [10]; 0.852 in test [11]; 0.281 in test [13]; 0.0323 in [14]. The composite z-score in test [15] is 0.435; in test [16], 1.6; in [17], 0.0714; in test [18] it was 1.24; in [19] it was 0.187; in test [20], 1.13. In addition, the z-score in [2] is -2.04. In addition, in test [12], the composite Z-score is 0.421 (inactive).

Regarding `COc1cc(C(O)C2C=CC3C(=O)N(Cc4ccccc4)C(=O)C3N2n2cnnc2)cc(OC)c1OC` (stereo not given), the composite z-score turned out to be 0.335 in test [1]; 0.109 in [3]; 0.409 in test [4]; 0.0996 in test [5]; 0.0751 in test [6]; 0.543 in [7]. Besides, the composite z-score turned out to be 0.266 in test [8]; 0.88 in test [9]; 0.971 in test [10]; 0.578 in test [11]; 0.401 in test [13]; 0.202 in test [14]. The composite z-score is 0.686 in [15]; 1.1 in test [16]; 1.01 in test [17]; 0.462 in test [18]; -0.141 in test [19]; 0.458 in test [20]. The same molecule showed a z-score in [2] of 0.312. For the same molecule, the composite Z-score in [12] is -0.0603 (inactive).

Consider `[N-]=[N+]=NC[C@H](Cc1ccccc1)NC(=O)c1ccccc1`, for which the composite z-score was -0.778 in test [1]; -0.0257 in [3]; -0.334 in test [4]; -0.203 in test [5]; -0.0269 in [6]; -0.0146 in [7]. Also, the composite z-score in test [8] was -0.293; in test [9], 0.363; in test [10], 0.0961; in test [11], 0.494; in test [13], 0.056; in test [14], -0.0783. The composite z-score in test [15] is 0.294; in [16], 0.12; in test [17], -0.0013; in test [18] it was -0.258; in test [19], 0.433; in [20], -0.855. In test [2], this molecule yielded a z-score of 2.25. Further, the composite Z-score in test [12] was -0.0662 (inactive).

On to `CCOC(=O)C1=CCC(c2ccco2)N(S(=O)(=O)c2ccc(C)cc2)C1` (stereo not given), for which the composite z-score in test [1] was determined as 1.36; in test [3], 0.297; in test [4], 0.921; in test [5], 0.0331; in [6], 0.0279; in test [7], 0.0048. For the same molecule, the composite z-score in [8] is -0.423; in [9], 0.761; in [10], 0.818; in [11], 0.769; in test [13], 0.196; in test [14], 0.0006. Also, the composite z-score stood at 0.581 in [15]; 1.48 in [16]; 0.509 in test [17]; 1.22 in test [18]; 0.388 in test [19]; 0.956 in test [20]. This molecule also yielded a z-score in test [2] of -2.3. Besides, the composite Z-score in [12] is 0.204 (inactive).

Consider `O=C1N(CCS(=O)(=O)c2ccccc2)Cc2ccccc2[C@@H]2OC(c3ccc(OCCCO)cc3)=N[C@]12CCS(=O)(=O)c1ccccc1`, for which the composite z-score was 1.48 in [1]; 1.14 in test [3]; 1.23 in [4]; -0.104 in [5]; 0.104 in test [6]; 0.0898 in test [7]. For the same molecule, the composite z-score amounted to 0.445 in test [8]; 1.72 in [9]; 0.821 in test [10]; 0.0789 in [11]; 0.128 in test [13]; 0.123 in [14]. Moreover, the composite z-score worked out at 0.628 in test [15]; 2.98 in [16]; 0.638 in [17]; 1.31 in test [18]; 1.15 in [19]; 1.11 in test [20]. For the same molecule, in test [2], the z-score was -0.0756. Further, the composite Z-score in test [12] was 0.02 (inactive).

For `CC(C)C[C@@H]1NC(=O)[C@@H]2C[C@H](C(=O)NCCCCCC[N+](C)(C)C)[C@H](c3cccc(OCCO)c3)N2C1=O`, the composite z-score in test [1] was 1.31; in [3], -0.184; in test [4], -0.105; in [5], -0.744; in test [6] it was -0.156; in [7] it was -0.0234. Further, the composite z-score was -0.249 in test [8]; 0.369 in [9]; 0.446 in [10]; -0.391 in test [11]; -0.0311 in test [13]; -0.128 in test [14]. Besides, the composite z-score in test [15] came out at 0.511; in test [16], 2.37; in test [17], 0.241; in test [18] it was 0.584; in test [19], 0.562; in test [20] it was 0.644. The z-score in test [2] was -0.926. Further, the composite Z-score in test [12] is 0.0931 (inactive).
